Consider eight compounds from PubChem BioAssay.

For assay [1], the system named is TRPC4 beta (transient receptor potential cation channel C4), mouse. The assay is described as follows: activators of mouse TRPC4 channel, confirmation, cell-based, Fluo4 calcium, HEK293 TRPC4beta/mu-opioid, duplicates, 10 µM (AID 2426). The note with it: Fluo4 calcium fluorescence, at 10 µM; hits give high values.
Assay [2] relates to transient receptor potential cation channel C4 beta (TRPC4), mouse. The assay is described as follows: activators of mouse TRPC4 channel, confirmation, cell-based, second round, Fluo4, HEK293 TRPC4beta/mu-opioid, 1 µM (AID 2461;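 active = primary screen active and over 50% activation in each of two duplicate runs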). The note with it: Fluo4 calcium fluorescence, at 1 µM; hits give high values.
The subject of assay [3] is TRPC4 (transient receptor potential cation channel C4 beta), mouse. The assay is described as follows: positive allosteric modulators of mouse TRPC4, confirmation, cell-based, second round, Fluo-4, HEK293 TRPC4beta/mu-opioid, 1 µM (AID 2554;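 active = primary screen hit whose fluorescence ratio, in both repeats, exceeds the weak agonist control mean by 3 SD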). The note with it: DAMGO EC20, Fluo-4 calcium flux, at 1 µM; hits give high values. A general note: A change in cytosolic calcium serves as a functional read-out for many receptors and channels.

Assay [4] deals with TRPC4 beta (transient receptor potential cation channel C4), mouse. The assay is described as follows: positive allosteric modulators of mouse TRPC4, confirmation, cell-based, Fluo-4, HEK293 TRPC4beta/mu-opioid (AID 2555;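 active = primary screen hit whose calcium fluorescence ratio, in both repeats, exceeds the weak agonist control mean by 3 SD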). The conditions noted are these: DAMGO EC20, Fluo-4 calcium flux, at 10 µM; hits give high values.
Assay [5] has as its target Short transient receptor potential channel 4 (Mus musculus) (UniProt Q9QUQ5). The assay is described as follows: inhibitors of mouse TRPC4 channel, confirmation, cell-based, Fluo4, HEK293 TRPC4beta/mu-opioid (AID 2636;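 active = calcium signal cut by more than 3 SD below the full-agonist control yet still positive, in both repeats and the earlier primary screen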). The note with it: DAMGO, Fluo4 calcium flux, at 10 µM; hits give high values.
Assay [6] shares this target. The assay is described as follows: inhibitors of mouse TRPC4 channel, confirmation, cell-based, second round, Fluo4, HEK293 TRPC4beta/mu-opioid, 1 µM (AID 2637;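 active = calcium signal ratio cut to more than 3 SD under the fully stimulated control mean yet still positive, in both repeats and the primary screen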). The note with it: Fluo4 calcium flux, DAMGO, at 1 µM; hits give high values.
The target is the same in assay [7]. The assay is described as follows: mouse TRPC4 channel activators, dose response, cell-based, HEK293 TRPC4/mu-opioid, Fluo-4 calcium (AID 434937;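 active = primary screen activator hit with a dose response curve and TRPC4 channel activation at any tested dose; inactive = no activation, no dose response, or not a primary hit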).
Assay [8] has the same target. The assay is described as follows: TRPC4 positive allosteric modulators, dose response, cell-based, HEK293 TRPC4/mu-opioid, Fluo-4 calcium, EC20 DAMGO (AID 434941;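 active = earlier screen potentiator hit that boosts the TRPC4 ion channel at some dose, with a dose response; inactive = no potentiation, no dose response, or not a prior hit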;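 note: calcium entry triggered by an EC20 dose of DAMGO at the co-expressed mu-opioid receptor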).
The target is the same in assay [9]. The assay is described as follows: mouse TRPC4 channel inhibitors, dose response, cell-based, HEK293 TRPC4/mu-opioid, Fluo-4 calcium (AID 434942;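 active = primary screen inhibitor hit that blocks the TRPC4 channel at some tested dose, yielding a dose curve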).
The target of assay [10] is Short transient receptor potential channel 6 (Mus musculus) (UniProt Q61143). The assay is described as follows: inhibition of mouse TRPC6 channel, confirmation, selectivity assay for TRPC4 inhibitor project, cell-based, HEK293, membrane potential dye, duplicate (AID 434948;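 active = active in primary screen and both duplicates, each dropping signal beyond three positive-control SD with fluorescence still positive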). The note with it: HEK293 TRPC6, membrane potential dye fluorescence, at 10 µM, stimulated with maximal-effect acetylcholine; hits give high values.
Short transient receptor potential channel 6 (Mus musculus), sequence (Q61143 whole entry, looked up): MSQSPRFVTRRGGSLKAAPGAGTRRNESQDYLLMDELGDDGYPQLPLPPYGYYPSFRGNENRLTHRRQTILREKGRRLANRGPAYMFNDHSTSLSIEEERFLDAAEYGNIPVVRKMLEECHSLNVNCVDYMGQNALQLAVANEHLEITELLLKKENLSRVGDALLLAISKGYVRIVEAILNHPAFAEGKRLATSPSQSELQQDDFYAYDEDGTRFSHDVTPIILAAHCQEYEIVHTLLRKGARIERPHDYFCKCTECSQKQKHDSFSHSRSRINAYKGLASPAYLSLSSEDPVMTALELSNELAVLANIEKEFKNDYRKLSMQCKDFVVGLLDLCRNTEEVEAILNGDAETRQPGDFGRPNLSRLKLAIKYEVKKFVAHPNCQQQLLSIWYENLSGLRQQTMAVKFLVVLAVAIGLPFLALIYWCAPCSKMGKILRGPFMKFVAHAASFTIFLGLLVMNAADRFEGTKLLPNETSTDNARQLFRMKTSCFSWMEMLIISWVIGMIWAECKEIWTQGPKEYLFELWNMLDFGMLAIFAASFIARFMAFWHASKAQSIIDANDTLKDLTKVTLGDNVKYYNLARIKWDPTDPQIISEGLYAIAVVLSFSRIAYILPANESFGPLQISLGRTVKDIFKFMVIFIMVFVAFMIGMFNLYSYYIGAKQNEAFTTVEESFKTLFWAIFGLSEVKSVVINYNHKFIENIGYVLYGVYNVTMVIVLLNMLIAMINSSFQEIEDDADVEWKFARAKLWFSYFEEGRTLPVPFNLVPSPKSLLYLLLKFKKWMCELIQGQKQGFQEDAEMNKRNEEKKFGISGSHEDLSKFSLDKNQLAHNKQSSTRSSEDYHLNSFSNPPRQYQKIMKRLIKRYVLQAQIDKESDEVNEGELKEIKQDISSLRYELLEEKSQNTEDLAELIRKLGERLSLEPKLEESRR

For assay [11] the target is unchanged. The assay is described as follows: activation of mouse TRPC6 channel, confirmation, selectivity assay for TRPC4 activator project, cell-based, HEK293, membrane potential dye, duplicate (AID 434950;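 active = membrane potential signal rise above negative control mean plus 3 SD in both duplicates, also active in the earlier TRPC4 screen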). The note with it: HEK293 TRPC6, membrane potential fluorescence, at 10 µM; hits give high values.
For assay [12] the target is unchanged. The assay is described as follows: TRPC6 potentiation by TRPC4 potentiator hits, confirmation, selectivity assay for TRPC4 potentiator project, HEK293 cells, membrane potential dye, duplicate (AID 434952;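 active = compound raising the membrane signal above positive-control mean plus 3 SD in both repeats, and a primary screen hit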). The note with it: HEK293 TRPC6, membrane potential dye fluorescence, at 10 µM, maximal acetylcholine added after compound; hits give high values.
Assay [13] deals with Short transient receptor potential channel 4 (Mus musculus) (UniProt Q9QUQ5). The assay is described as follows: calcium flux activators in TRPC4/5HT1a cells, counter-screen for TRPC4 activator project, cell-based, second counter screen, HEK293 TRPC4/5HT1a, Fluo-4 (AID 434977;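 active = calcium signal rise above buffer-control mean plus 5 SD in both duplicates, and also a hit in the primary screen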). The note with it: Fluo-4 calcium flux, at 10 µM; hits give high values.
Short transient receptor potential channel 4 (Mus musculus), sequence (Q9QUQ5 whole entry, looked up): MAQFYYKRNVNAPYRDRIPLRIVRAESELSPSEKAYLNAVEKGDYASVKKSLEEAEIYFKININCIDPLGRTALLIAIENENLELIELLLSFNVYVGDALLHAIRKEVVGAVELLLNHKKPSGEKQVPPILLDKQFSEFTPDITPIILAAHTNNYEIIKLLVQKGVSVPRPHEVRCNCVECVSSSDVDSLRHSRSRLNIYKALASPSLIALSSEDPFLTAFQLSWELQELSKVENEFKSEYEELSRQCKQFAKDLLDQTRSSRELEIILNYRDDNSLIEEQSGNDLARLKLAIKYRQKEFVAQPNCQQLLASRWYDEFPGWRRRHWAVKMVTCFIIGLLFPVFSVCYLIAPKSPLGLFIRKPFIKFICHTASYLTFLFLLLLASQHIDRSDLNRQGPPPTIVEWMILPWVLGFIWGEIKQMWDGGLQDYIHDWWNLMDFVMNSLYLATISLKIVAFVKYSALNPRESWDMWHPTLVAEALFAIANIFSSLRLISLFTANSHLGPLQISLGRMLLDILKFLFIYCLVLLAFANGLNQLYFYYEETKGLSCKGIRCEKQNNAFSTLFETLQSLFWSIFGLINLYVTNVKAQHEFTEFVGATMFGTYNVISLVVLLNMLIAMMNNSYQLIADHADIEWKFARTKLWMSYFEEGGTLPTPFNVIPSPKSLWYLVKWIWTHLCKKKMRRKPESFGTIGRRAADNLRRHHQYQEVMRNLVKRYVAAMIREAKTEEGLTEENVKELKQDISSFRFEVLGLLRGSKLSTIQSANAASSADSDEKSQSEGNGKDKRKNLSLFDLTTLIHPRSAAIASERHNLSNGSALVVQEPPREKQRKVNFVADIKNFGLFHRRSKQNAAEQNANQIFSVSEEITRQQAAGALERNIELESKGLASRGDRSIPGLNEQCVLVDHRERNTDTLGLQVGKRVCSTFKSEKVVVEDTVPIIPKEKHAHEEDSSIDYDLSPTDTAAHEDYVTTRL
The nature of assay [14]: calcium flux inhibitors in TRPC4/5HT1a cells, confirmation, counter-screen for TRPC4 inhibitor project, cell-based, second counter screen, HEK293 TRPC4/5HT1a, Fluo-4 (AID 434978;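 active = primary screen active whose calcium signal fell more than 3 SD beyond the full-serotonin control mean in both duplicate plates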;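 note: serotonin given first at submaximal then at maximal dose after compound preincubation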). The note with it: Fluo-4 calcium flux, at 10 µM, serotonin added to trigger calcium flux; hits give high values.
The test system of assay [15] is TRPC4 (mouse), co-expressed with 5HT1a in HEK293. The assay is described as follows: calcium flux potentiators in TRPC4/5HT1a cells, confirmation, counter-screen for TRPC4 potentiator project, cell-based, second counter screen, HEK293 TRPC4/5HT1a, Fluo-4 (AID 434979;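 active = signal rise over 3 SD above mean of control wells given weak agonist, in both repeats and first screen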). The note with it: Fluo-4 calcium flux, at 10 µM, serotonin added at its EC20 dose; hits give high values.

Assay [16] in a line: calcium flux activation in mu-opioid HEK293 cells, confirmation, counter-screen for TRPC4 activator project, cell-based, HEK293 mu-opioid receptor line (AID 449723;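 active = hit in primary screen, with calcium signal over 5 SD above buffer well mean in both duplicates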;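 note: counter screen cells carry the mu-opioid receptor alone and lack TRPC4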). The note with it: Fluo-4 calcium fluorescence, at 10 µM; hits give high values.
Assay [17] in a line: calcium flux enhancement in mu-opioid HEK293 cells, confirmation, counter-screen for TRPC4 allosteric potentiator project, cell-based, HEK293 mu-opioid receptor line (AID 449724;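 active = calcium signal rise more than 3 SD above the low-dose agonist control mean, in both duplicate plates and the primary screen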;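 note: HEK293 cells carrying mu-opioid receptor only with no TRPC4 channel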). The conditions noted are these: Fluo-4 calcium flux, at 10 µM, compound added before EC20 DAMGO stimulus; hits give high values.

Molecules are shown by their SMILES. For some of these results: Entries with a potency or affinity are not part of this list. Calls of active or inactive are those of the source.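 Rule for the calls, unless noted: active = fluorescence ratio normalized to control raised more than 50% in primary screen plus both repeat runs; inactive = the rest.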

Consider `OC(CNCCC(c1ccccc1)c1ccccc1)COc1ccccc1` (stereo unspecified), for which the result in [1], in [2], in [3], in assay [4], in assay [5] and in assay [6] was inactive. The outcome in assay [7], in assay [8], in assay [9], in assay [10], in [11] and in assay [12] was inactive. Further, the outcome in assay [13], in [14], in assay [15], in assay [16] and in [17] was inactive.

For the compound `Cc1ccc(/C=C/C(=O)NC2CCCCCCC2)o1`, the result in [1], in assay [2], in assay [3], in assay [5], in assay [6] and in [7] was inactive. Moreover, the result in [8], in [9], in [10], in assay [11], in assay [12] and in assay [13] was inactive. Also, the outcome in [14], in [16] and in [17] was inactive. The figures for the potentiation in [4] and in assay [15] were 16% (active) and 19.1% (active), respectively.

On to `CCOc1cc(/C=C(\C#N)C(=O)Nc2cccc(C(=O)O)c2)cc(Br)c1OC(=O)c1ccc(OC)cc1`, for which the outcome in assay [1], in [2], in assay [3], in assay [5], in assay [6] and in assay [7] was inactive. Besides, the result in [8], in assay [9], in assay [10], in assay [11], in assay [12] and in assay [13] was inactive. The result in assay [14], in assay [16] and in assay [17] was inactive. Moreover, the potentiation in assay [4] is 28% (active); in [15], 16.7% (active).

For the compound `CC(C)(C)NC(=S)N/N=C\c1ccc(-c2ccc([N+](=O)[O-])cc2)o1`, the result in assay [1], in assay [2], in assay [3], in assay [4], in assay [5] and in [6] was inactive. The result in assay [7], in assay [8], in [9], in [10], in assay [11] and in assay [13] was inactive. The result in assay [14], in assay [16] and in assay [17] was inactive. For the same compound, the potentiation, percent of control in assay [12] is 142% (active). The potentiation in [15] was 15.4% (active).

Consider `COc1ccc(C(=O)NNC(=O)CN2CCC(n3nnc4cc(C)ccc43)CC2)cc1`, for which the outcome in assay [1], in assay [2], in [5], in assay [6], in [7] and in assay [8] was inactive. Moreover, the result in [9], in assay [10], in assay [11], in [12], in assay [13] and in [14] was inactive. Besides, the result in assay [15], in assay [16] and in assay [17] was inactive. Also, the potentiation in assay [3] is 15% (active); in [4], 28% (active).

As to `CNc1oc(-c2ccccc2Cl)nc1P(=O)(c1ccccc1)c1ccccc1`, the result in assay [1], in assay [2], in assay [3], in assay [4], in assay [5] and in assay [6] was inactive. Further, the result in [7], in assay [8], in assay [9], in assay [10], in assay [11] and in assay [12] was inactive. For the same compound, the outcome in assay [13], in assay [14], in assay [15], in assay [16] and in [17] was inactive.

As to `COc1cc(C2c3c(-c4ccccc4)n[nH]c3C(=O)N2c2ccccc2)ccc1O` (stereo unspecified), the outcome in assay [1], in assay [2], in assay [3], in [5], in assay [6] and in [7] was inactive. Further, the outcome in assay [8], in [9], in [10], in [11], in assay [12] and in assay [13] was inactive. The result in assay [14], in [16] and in assay [17] was inactive. Besides, the results for the potentiation in assay [4] and in [15] were 16% (active) and 17% (active), respectively.

For `CC1CCN(CCCCOc2ccc([N+](=O)[O-])cc2)CC1`, the result in assay [1], in assay [2], in assay [3], in assay [4], in assay [5] and in [6] was inactive. Besides, the outcome in assay [7], in [8], in [9], in assay [10], in assay [11] and in assay [12] was inactive. Further, the result in [13], in assay [14], in assay [15], in assay [16] and in assay [17] was inactive.
